The record followed here is PubChem BioAssay.

SMILES strings stand for the structures.

The assay in a line: viability loss with induced miR-34 in A549 – imaging, A549 dox-inducible miR-34, nuclei and caspase counts, primary screen (AID 1347080). Further: test concentration not given here. To be noted: A549 miR-34 inducible, Hoechst nuclei count, 48 h; measured here: total cells without miR-34 induction.
In turn, `Nc1nc2[nH]c(=O)[nH]c2c(=O)[nH]1` had a cell count of 6740. For `CCCCC/C=C\C/C=C\C/C=C\C/C=C\CCCC(=O)OCC(O)CO` (stereo unspecified), the cell count came to 5380. `CC(C)OC(=O)CCC/C=C\C[C@@H]1[C@@H](/C=C/[C@H](O)C2Cc3ccccc3C2)[C@@H](F)C[C@@H]1O` yielded a cell count of 5450. Turning to `CCCCC[C@H](O)/C=C/[C@H]1C=CC(=O)[C@H]1C/C=C\CCCC(=O)O`, the cell count worked out at 5800. In the case of `CCCCC/C=C\C/C=C\C/C=C\C/C=C\CCCC(=O)OCc1ccsc1` it was 6340; in that of `CC(C)CCCCCCC/C=C/C(=O)O`, 5910.

As for `O=C(OC[C@@H]1O[C@H]1c1ccccc1)Oc1ccc([N+](=O)[O-])cc1`, the cell count was 6200. `CC/C=C/C[C@H](O)/C=C/[C@H]1[C@H](O)CC(=O)[C@@H]1C/C=C\CCCC(=O)O` came in with a cell count of 6230. Turning to `C#CCCC[C@@H](O)CCCCCCCCCCC(=O)O`, the cell count was found to be 5890. In the case of `CCCCCCCCCCCCCCCC(=O)OC[C@H](COP(=O)([O-])OCC[N+](C)(C)C)OC(=O)CCCCCCCC(=O)/C=C/C(=O)O`, the cell count was determined as 6100. `CC#CCC(C)[C@@H](O)/C=C/[C@@H]1[C@H]2C/C(=C\CCCC(=O)O)C[C@H]2C[C@H]1O` (stereo partly specified) registered a cell count of 5500. With `CC(=O)OCC(=O)[C@@]12N=C(C)O[C@@H]1CC1C3CCC4=CC(=O)C=C[C@]4(C)C3[C@@H](O)C[C@@]12C` (stereo partly specified) the figure was 6910; with `CCCCC[C@H](O)/C=C/[C@H]1[C@H](O)CC(=O)[C@@H]1C/C=C\CCCC(=O)NC(CO)CO`, 5870. For the compound `O=C(O)CCC/C=C\C[C@@H]1[C@@H](CCC(=O)CCc2ccccc2)[C@H](O)C[C@@H]1O`, the cell count is 6390. With `c1ccc2c(NCCCCCCCNc3c4c(nc5ccccc35)CCCC4)c3c(nc2c1)CCCC3` the figure was 4230; with `C=CCN(C)CCCCCCOc1ccc(C(=O)c2ccc(Br)cc2)c(F)c1`, 5660; with `CCCC[C@H](C)C[C@H](O)/C=C/[C@H]1[C@H](O)CC(=O)[C@@H]1CCCC/C=C/C(=O)O`, 6200. As for `CCCCC[C@H](O)/C=C/[C@H]1C=CC(=O)[C@@H]1CCCCCCC(=O)OCC`, the cell count worked out at 5620.

`CCCCCCCC/C=C\CCCCCCCC(=O)C(F)(F)F` yielded a cell count of 6380. `CCCCC/C=C/C=C1/C=CC(=O)[C@@H]1CCCCCCC(=O)O` came in with a cell count of 3250. The compound `CCCCC(C)(C)[C@H](O)/C=C/[C@H]1[C@H](O)CC(=O)[C@@H]1CCCCCCC(=O)O` came in with a cell count of 6020.

For `CC(C)ON(CC(=O)NO)S(=O)(=O)c1ccc(-c2ccccc2)cc1`, the cell count is 6240. The compound `[O-]/[N+](=N/O[C@@H]1O[C@H](CO)[C@H](O)[C@H](O)[C@H]1O)N1CCCC1` returned a cell count of 7260. Take `O=P(O)(O)OC1[C@@H](O)[C@H](O)C(O)[C@H](O)[C@@H]1O` (stereo partly specified): the cell count is 6010. With `COc1ccc2c(c1)c(CC(=O)Oc1ccc(-c3cc(=S)ss3)cc1)c(C)n2C(=O)c1ccc(Cl)cc1` the figure was 5490. In turn, `COc1ccc(-c2nc3cc(F)ccc3s2)cc1OC` returned a cell count of 5370.
